Source: PubChem (National Center for Advancing Translational Sciences (NCATS))
An excerpt weighted towards active compounds, which were near 14% of everything screened.
NS1 inh: influenza NS1 inhibition; Potency, µM (series often up to 46.1 µM); actives 0.4% (n = 270,000); calls by dose curve; note: actives are rising curves; nearly all actives have a fitted effect of over 50% in size
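Growth recovery, yeast-based: influenza A NS1 expressed in S. cerevisiae causes slow growth, and suppressors are detected by OD600. The parent strain without NS1 is used as positive control.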
LmPK inh: blocks Leishmania mexicana pyruvate kinase activity. Q27686. purified LmPK, Kinase-Glo ATP luminescence, 1 h. Potency, µM (top dose mostly 57.5 µM), hits mostly inhibitors. actives 0.37% (n = 290,000). AID 1721
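Purified LmPK (0.1 nM) with 0.5 mM PEP and 0.1 mM ADP in imidazole buffer pH 7.2 with MgCl2/KCl, 1 h at room temperature. ATP formed was read by luciferase luminescence and normalized to no-enzyme and uninhibited controls.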
FBPA Giardia inh: blocks Giardia fructose-bisphosphate aldolase activity. A8B2U2. purified Giardia FBPA. Potency, µM (top dose mostly 59.6 µM), actives largely listed as inhibitors. actives 0.71% (n = 290,000); note: nearly all actives have a fitted effect of over 55% in size
Target sequence (A8B2U2 whole entry, looked up): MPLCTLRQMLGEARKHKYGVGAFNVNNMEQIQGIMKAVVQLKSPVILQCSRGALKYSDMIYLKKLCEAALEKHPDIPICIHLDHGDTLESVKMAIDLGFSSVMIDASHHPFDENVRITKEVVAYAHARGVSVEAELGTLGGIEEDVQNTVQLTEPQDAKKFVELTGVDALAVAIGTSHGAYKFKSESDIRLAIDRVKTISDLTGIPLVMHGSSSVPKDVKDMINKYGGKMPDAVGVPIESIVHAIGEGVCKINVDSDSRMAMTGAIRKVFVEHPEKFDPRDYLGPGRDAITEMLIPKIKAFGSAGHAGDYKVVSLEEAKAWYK
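40 nM FBPA preincubated 10 min at RT with compound (up to 57.5 uM final), then substrate plus GAPDH/TPI/NAD/arsenate coupling and diaphorase/resazurin added. Fluorescence read after 20 min at RT, 525/598 nm.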
CHX counter: counter-screen hit for Shiga toxin inhibitors, cycloheximide | cell reporter, cycloheximide protein synthesis inhibition counterscreen | max response, % | actives 12% (n = 300,000); in the data active = max response mostly above about 13%, no sharp cut-off; inactive = mostly below about 14%; note: read at 38.3 µM for the half of the compounds with a filed dose
Shiga toxin inh: blocks Shiga toxin action in Vero cells | inhibition, % at 38.7 µM | AID 2315 | Vero cells, Shiga toxin protein synthesis inhibition reporter | actives 9.2% (n = 290,000); in the data active = inhibition mostly above about 28%, no sharp cut-off; inactive = mostly below about 43%
Each line names hits and unclear results; the compound was inactive in the other large screens. Unless noted, calls come from the whole dose curve; as a rule, active = well fitted curve in the direction sought with a large enough effect; inconclusive = small, poorly fitted or top-dose-only effect, or another doubt; inactive = no such curve, though single readings can be large; an effect the other way counts as inactive or inconclusive.

Cc1cccc(NC(=O)Cn2c(/C=C/c3ccccc3)nc3ccccc32)c1	CHX counter 28.4, Shiga toxin inh 111.2
COC(=O)N1CC=CC1(C)C(=O)O (stereo unspecified)	none (no result: NS1 inh, LmPK inh, CHX counter, Shiga toxin inh)
CCOc1ccc(N=Cc2c(C)[nH]n(-c3nc4ccccc4[nH]3)c2=O)cc1	LmPK inh 22µM
CCOC(=O)c1ccc(OCc2nc(-c3cccs3)no2)cc1	CHX counter 16
COC(=O)c1ccccc1-c1cn(C)c2ccccc2c1=O	none
Cc1cccc(NC(=O)CN2C(=O)N/C(=C/c3ccc(-c4cccc(C(=O)O)c4C)o3)C2=O)c1	CHX counter 27, Shiga toxin inh 45
COc1ccc(OC)c(N(CC(=O)NN=C2CCN(C)CC2)S(=O)(=O)c2ccccc2)c1	none
O=C(/C=C/c1ccc([N+](=O)[O-])cc1)NCc1ccco1	Shiga toxin inh 27.2
COCCNC(=O)/C(C#N)=C/c1cc(C)n(-c2ccc(C)cc2)c1C	CHX counter 49.5, Shiga toxin inh 63.1
OC1CCCN(Cc2nc(Cc3ccccc3Cl)no2)C1 (stereo unspecified)	CHX counter 17
COc1cc(/C=C/c2noc(-c3ccccc3O)n2)cc(OC)c1OC	none
O=C(Nc1ccc(N2CCOCC2)c(Cl)c1)c1cccc(F)c1	FBPA Giardia inh inconclusive, CHX counter 44, Shiga toxin inh 119
COc1ccccc1CNC(=O)CSc1ccsc1[N+](=O)[O-]	CHX counter 43, Shiga toxin inh 85 (no result: NS1 inh)
O=C(Nc1cccc(Cl)c1)c1ccc2c(=O)n3c(nc2c1)CCCCC3	CHX counter 41, Shiga toxin inh 102
Cc1cc(OC(C)C(N)=O)nc(-c2ccccc2)n1 (stereo unspecified)	none (no result: NS1 inh)
CN1N=C(C(=O)N2CCc3c([nH]c4ccccc34)C2c2ccccc2Cl)CCC1=O (stereo unspecified)	CHX counter 43, Shiga toxin inh 74
Cn1nnc2cc(C(=O)Nc3ccc4ccccc4c3)ccc21	CHX counter 36, Shiga toxin inh 108
CCC(C)NC(=O)CNC(=S)N(Cc1ccccc1F)C1CCCCC1 (stereo unspecified)	none
Oc1ccc(-c2c(C3=CCCCC3)sc3ccccc23)cc1	none
COc1ccccc1CNC(=O)CN(C)S(=O)(=O)c1ccc(F)cc1	none
Cc1ccc(OC(=O)c2cccc(S(=O)(=O)N3CCCC3)c2)c(-n2nc3ccccc3n2)c1	NS1 inh inconclusive, CHX counter 68.9, Shiga toxin inh active
COc1ccc(OC)c(NC(=O)c2cc3sccc3n2C)c1	none
COc1ccc(/C=C2\N=C3CCCCCN3C2=O)cc1	CHX counter 41, Shiga toxin inh 76 (no result: NS1 inh)
C=CCn1c(SCC(=O)Nc2ccc(-c3nc4ccc(C)cc4s3)cc2)nnc1-c1ccncc1	CHX counter 19.0
Cc1cccc(Cc2nnc(CCC(=O)N(CC3CC3)CC3CCCO3)o2)c1 (stereo unspecified)	CHX counter 47, Shiga toxin inh 58
CCC(C)NC(=S)Nc1ccc(F)cc1 (stereo unspecified)	none
O=C(O)c1cc(NS(=O)(=O)c2ccc3ccccc3c2)ccc1O	none
CCOC(=O)c1sc(=N)n(-c2ccc(OC)cc2)c1C	CHX counter 27.9
c1ccc(-c2nc(-c3cccnc3)n[nH]2)cc1	CHX counter 31
NC(N)=N[C@@H]1C(O)[C@H](N=C(N)N)[C@@H](O)C(O)[C@H]1O (stereo partly specified)	none (no result: LmPK inh, FBPA Giardia inh, CHX counter, Shiga toxin inh)
CSCC[C@H](NC(=O)C1CCC(CNC(=O)[C@@H]2CCCN2C(=O)OC(C)(C)C)CC1)C(=O)O (stereo partly specified)	none
COc1ccccc1/C=C/c1nc(C#N)c(N(C)C)o1	CHX counter 33, Shiga toxin inh 87
C=CCNS(=O)(=O)c1cc2c3c(c1)CCN3C(=O)CC2	none
COC(=O)CSc1nc2cc3c(cc2cc1C)OCO3	CHX counter 27, Shiga toxin inh 55
COc1ccc(N2C(=O)N3[C@H](c4ccc(Cl)cc4)[C@@H]4C(=O)N(C5CCCCC5)C(=O)[C@@H]4[C@]3(Cc3ccc(Cl)cc3)C2=O)cc1	CHX counter 12, Shiga toxin inh 64
Cc1ccc(-c2nc3cccnc3s2)cc1NS(=O)(=O)c1cccs1	CHX counter 19, Shiga toxin inh 38
NS(=O)(=O)c1cc(C(=O)OCC(=O)Nc2ccc(N3CCCCC3)cc2)ccc1Cl	CHX counter 13.2
CC(=O)NC(C(=O)O)C(C)(C)SN=O (stereo unspecified)	none (no result: NS1 inh, LmPK inh, CHX counter, Shiga toxin inh)
Cc1occc1C(=O)Nc1ccccc1C(=O)O	CHX counter 20
CCOC(=O)c1ccc(N/C=C\C(=O)c2cccc(OC)c2)cc1	CHX counter 48.3, Shiga toxin inh 94.5
COc1ccccc1C1=NN(C2=NN=C(N)Cc3ncnn32)C(O)(C(F)(F)F)C1 (stereo unspecified)	none (no result: NS1 inh)
N/C(=N\OC(=O)C1CCCCC1)c1cccnc1	none
Cc1cc(C(=O)N/N=C/c2sccc2C)no1	CHX counter 27, Shiga toxin inh 43
Cc1ccc(C(=O)NC=C(Cl)Cl)cc1	CHX counter 26, Shiga toxin inh 84
COCCN(C(=S)Nc1cc(C)cc(C)c1)C(C)c1ccco1 (stereo unspecified)	none (no result: NS1 inh)
CCc1nn(C(CC)C(=O)NCCCN2CC(C)CC(C)C2)c(=O)c2cc3oc(C)cc3n12 (stereo unspecified)	none (no result: FBPA Giardia inh)
COc1cccc(-c2nc3ccccc3c(=O)o2)c1	CHX counter 19.3
Cc1noc(NC(=O)c2ccc(Cl)cc2)c1Cl	CHX counter 44, Shiga toxin inh 66 (no result: NS1 inh)
CC(NC(=O)CN1C(=O)NC(C)(c2cccc3ccccc23)C1=O)c1ccccc1 (stereo unspecified)	none
O=C(O)CCn1ncc2ccccc2c1=O	none
CN(C)C(=O)Nc1ccccc1CC[N+](=O)[O-]	none (no result: NS1 inh)
CN1CCN(C(=O)c2ccc(COc3ccc(C(C)(C)C)cc3)o2)CC1	CHX counter 49, Shiga toxin inh 65
COc1ccc(/C=C/C(=O)Nc2cc(C)on2)cc1	CHX counter 42.2, Shiga toxin inh 107.4
COc1cc(/C=N/NC(=O)c2ccncc2)ccc1OC(=O)c1cccc(F)c1	none (no result: FBPA Giardia inh)
Cc1c(C(=O)NCc2cccs2)oc2ccccc12	CHX counter 19, Shiga toxin inh 30
COC(=O)c1ccc(C(NC(=O)OCc2ccccc2)/C(=C/[C@@H](C)C(=O)NCCc2c[nH]c3ccccc23)c2cccnc2)cc1 (stereo partly specified)	none (no result: NS1 inh, LmPK inh, CHX counter, Shiga toxin inh)
Cc1cc(C(=O)Nc2ccc(Br)cc2)cs1	CHX counter 47, Shiga toxin inh 83 (no result: FBPA Giardia inh)
Cc1ccc2sc(NNC(=O)c3cc(-c4cccs4)nc4ccccc34)nc2c1C	none
c1cncc(-c2csc(NCc3ccco3)n2)c1	CHX counter 32.3, Shiga toxin inh 38.4
CCOc1ccc(C2C(C#N)=C(N)Oc3c2c(=O)oc2ccccc32)cc1 (stereo unspecified)	none
O=C(Nc1ccc(S(=O)(=O)N2CCCCC2)cc1)C1CCCO1 (stereo unspecified)	none
COC(=O)C1CCN(C(=O)c2ccc3nc(-c4cccc(OC)c4)oc3c2)CC1	CHX counter 76, Shiga toxin inh 95 (no result: FBPA Giardia inh)
CC(=O)N/C(=C\c1ccccc1)C(=O)OCc1cc(C)ccc1C	LmPK inh inconclusive
O=C(NC1CCCC1)c1n[nH]c2ccccc12	CHX counter 43.3
CN(C)S(=O)(=O)c1ccc(N2CCCC2)c(C(=O)Nc2nc3ccc(F)cc3s2)c1	CHX counter 14, Shiga toxin inh 37
COc1ccc(-c2cn(CCc3c[nH]c4ccccc34)nn2)cc1	CHX counter 7.4
